From PubChem BioAssay come the findings set out here.

Each structure is given as a SMILES string. Calls of active or inactive are those of the source.

A short description of experiment [1]: small molecules captured by biotinylated probe aFSTL3 – biochemical, small-molecule microarray, fluorescence 635/667, stem cell growth factor project, primary screen (AID 1064).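 Note: measures binding of the biotinylated anti-FSTL3 antibody to printed compounds.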 The settings on record: higher = more signal.
A short description of experiment [2]: binders from COS7 lysate, DM2A8 probe, primary screen, torsin A project, cell lysate, small-molecule microarray, fluorescence 635/667 (AID 1065). The settings on record: higher = more signal, COS7 lysate expressing mutant human TOR1A.
A short description of experiment [3]: small molecules captured by biotinylated probe aFGF2 – biochemical, small-molecule microarray, fluorescence 635/667, stem cell growth factor project, primary screen (AID 1067).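 Note: measures binding of biotinylated aFGF2 protein to printed compounds on slides; z-score merges feature fluorescence and signal-to-noise across triplicate slides.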 The settings on record: higher = more signal.
Experiment [4] in a line: small molecules captured by biotinylated probe aFGF10 – biochemical, small-molecule microarray, fluorescence 635/667, stem cell growth factor project, primary screen (AID 1071).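 Note: score merges 667 nm spot intensity and signal to noise from triplicate slides.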 The settings on record: higher = more signal.
The target of experiment [5] is Neurogenic locus notch homolog protein 2 (Homo sapiens) (UniProt Q04721). In words: small molecules binding Notch2 protein – biochemical, small-molecule microarray, 635 nm fluorescence, stem cell growth factors, primary screen (AID 1073). The settings on record: higher = more signal.
The target in experiment [6] is Pro-neuregulin-1, membrane-bound isoform (Homo sapiens) (UniProt Q02297). In words: small molecules binding neuregulin-1 protein – biochemical, small-molecule microarray, fluorescence 635/667, psychiatric disease protein project, primary screen (AID 1075).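 Note: score combines 667 nm spot fluorescence with signal to noise.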 The settings on record: NRG1 binding, 635 nm fluorescence, higher = more signal.
Experiment [7] deals with Neuregulin-1 EGF-like domain. Description: small molecules binding NRG1 EGF domain – biochemical, small-molecule microarray, 635 nm fluorescence, primary screen (AID 1081).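 Note: binding of the protein to compounds printed on small-molecule microarray slides.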 To be noted: higher = more signal.
Experiment [8] is described as follows: FRG1 expression reporter modulators in myotubes – cell-based, C2C12 myotubes, firefly/Renilla luciferase, luminescence, FRG1 inhibition for FSHD, primary screen (AID 1084). The settings on record: FRG1 promoter luciferase, higher = more signal, called active from +8 up or from −8 down.
Experiment [9] in a line: small molecules captured by biotinylated probe aFST – biochemical, small-molecule microarray, fluorescence 635/667, stem cell growth factor project, primary screen (AID 1086).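 Note: score merges 667 nm fluorescence with signal-to-noise of each printed compound spot.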 To be noted: higher = more signal.
Experiment [10] can be described thus: binders of probe aHhip on microarray, primary screen, stem cell growth factor project, biochemical, small-molecule microarray, fluorescence 635/667 (AID 1087).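 Note: score merges spot fluorescence at 667nm with spot signal to noise ratio.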 To be noted: higher = more signal.
In experiment [11] the test system is PRMT1 (protein arginine N-methyltransferase 1). In words: small molecules binding arginine methyltransferase PRMT1 – biochemical, small-molecule microarray, 635 nm fluorescence, primary screen (AID 1088).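 Note: binding of Prmt1 protein to compounds spotted on small-molecule microarray slides.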 To be noted: higher = more signal.
Experiment [12] can be described thus: growth effects on S. cerevisiae YJM789 – YJM789 clinical isolate, OD600, 24 h, basal, primary screen (AID 1089).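 Note: growth of clinical yeast isolate S. cerevisiae YJM 789 seeded 1000 cells per well; test concentration not given here.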 The settings on record: higher = more signal, called active from +8 up or from −8 down.
Experiment [13] can be described thus: S. pombe growth modifiers, basal conditions – strain 972, OD600, 24 h, no modulator, primary screen (AID 1090).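 Note: basal condition with compound alone and no growth modifier present; test concentration not given here.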 To be noted: S. pombe 972 growth, higher = more signal, called active from +8 up or from −8 down.
Experiment [14] in a line: budding yeast growth modifiers under rapamycin – strain BY4716, OD600, 96 h, primary screen (AID 1091). Note: test concentration not given here. The settings on record: S. cerevisiae BY4716 + rapamycin, higher = more signal, called active from +8 up or from −8 down.
Experiment [15] concerns the target Torsin-1A-interacting protein 2 (Homo sapiens) (UniProt Q8NFQ8). Description: small molecules binding lysate-expressed LULL1 – cell lysate, human LULL1 lysate, 635/667 nm fluorescence, primary screen (AID 1092).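 Note: probe is lysate of COS7 cells overexpressing human LULL1; score merges per-feature 667 nm fluorescence with signal-to-noise.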 The settings on record: small-molecule microarray, hLULL1 lysate binding, 635 nm fluorescence; higher = more signal.
Experiment [16] can be described thus: optical density change of DRC41 E. coli – strain DRC41, OD650, 24 h, E. coli filamentation project, primary screen (AID 1093).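 Note: MC1000 strain lacking acrAB efflux and sulA so SOS filamentation is blocked; test concentration not given here.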 The settings on record: E. coli DRC41 growth, higher = more signal, called active from +8 up or from −8 down.
A short description of experiment [17]: probe aLefty2 binding to arrayed compounds – biochemical, biotinylated probe, 635/667 nm fluorescence, primary screen (AID 1094).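 Note: score merges spot fluorescence near 667 nm with spot signal-to-noise ratio.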 To be noted: small-molecule microarray, higher = more signal.
The test system of experiment [18] is Noggin (protein binding on small-molecule microarray). In words: small molecules binding Noggin protein – biochemical, 635/667 nm fluorescence, primary screen (AID 1095).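 Note: score merges 667 nm feature fluorescence with signal to noise over triplicate slides.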 To be noted: 635 nm fluorescence, higher = more signal.
The target in experiment [19] is Neurogenic locus notch homolog protein 3 (Homo sapiens) (UniProt Q9UM47). Description: small molecules binding NOTCH3 protein – biochemical, 635/667 nm fluorescence, primary screen (AID 1096). To be noted: small-molecule microarray, 635 nm fluorescence, higher = more signal.
A short description of experiment [20]: probe aEGFR binding to arrayed compounds – biochemical, biotinylated probe, 635/667 nm fluorescence, primary screen (AID 1097).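 Note: probe is a biotinylated anti-EGFR antibody binding compounds printed on slides; score combines fluorescence near 667 nm and signal to noise of each spot.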 The settings on record: small-molecule microarray, higher = more signal.

Pro-neuregulin-1, membrane-bound isoform (Homo sapiens), sequence (Q02297 whole entry, looked up, the tested form may be a part, canonical isoform): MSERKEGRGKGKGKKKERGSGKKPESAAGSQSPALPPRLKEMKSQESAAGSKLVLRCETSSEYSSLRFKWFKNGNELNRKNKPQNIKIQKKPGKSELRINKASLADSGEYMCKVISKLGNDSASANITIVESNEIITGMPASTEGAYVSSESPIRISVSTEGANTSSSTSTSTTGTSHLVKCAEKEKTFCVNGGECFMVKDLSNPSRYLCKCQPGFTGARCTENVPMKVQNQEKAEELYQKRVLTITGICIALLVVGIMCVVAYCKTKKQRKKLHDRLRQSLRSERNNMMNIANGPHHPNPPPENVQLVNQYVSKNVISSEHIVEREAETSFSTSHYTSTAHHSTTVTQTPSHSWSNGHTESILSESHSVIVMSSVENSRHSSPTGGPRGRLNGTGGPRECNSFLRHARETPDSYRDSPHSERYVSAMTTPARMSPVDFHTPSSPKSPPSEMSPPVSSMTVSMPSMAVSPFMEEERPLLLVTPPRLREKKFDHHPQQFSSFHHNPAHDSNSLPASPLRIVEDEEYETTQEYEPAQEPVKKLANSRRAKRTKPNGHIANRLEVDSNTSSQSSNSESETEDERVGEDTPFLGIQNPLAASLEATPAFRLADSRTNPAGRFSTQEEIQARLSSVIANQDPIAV
Neurogenic locus notch homolog protein 3 (Homo sapiens), sequence (Q9UM47 whole entry, looked up): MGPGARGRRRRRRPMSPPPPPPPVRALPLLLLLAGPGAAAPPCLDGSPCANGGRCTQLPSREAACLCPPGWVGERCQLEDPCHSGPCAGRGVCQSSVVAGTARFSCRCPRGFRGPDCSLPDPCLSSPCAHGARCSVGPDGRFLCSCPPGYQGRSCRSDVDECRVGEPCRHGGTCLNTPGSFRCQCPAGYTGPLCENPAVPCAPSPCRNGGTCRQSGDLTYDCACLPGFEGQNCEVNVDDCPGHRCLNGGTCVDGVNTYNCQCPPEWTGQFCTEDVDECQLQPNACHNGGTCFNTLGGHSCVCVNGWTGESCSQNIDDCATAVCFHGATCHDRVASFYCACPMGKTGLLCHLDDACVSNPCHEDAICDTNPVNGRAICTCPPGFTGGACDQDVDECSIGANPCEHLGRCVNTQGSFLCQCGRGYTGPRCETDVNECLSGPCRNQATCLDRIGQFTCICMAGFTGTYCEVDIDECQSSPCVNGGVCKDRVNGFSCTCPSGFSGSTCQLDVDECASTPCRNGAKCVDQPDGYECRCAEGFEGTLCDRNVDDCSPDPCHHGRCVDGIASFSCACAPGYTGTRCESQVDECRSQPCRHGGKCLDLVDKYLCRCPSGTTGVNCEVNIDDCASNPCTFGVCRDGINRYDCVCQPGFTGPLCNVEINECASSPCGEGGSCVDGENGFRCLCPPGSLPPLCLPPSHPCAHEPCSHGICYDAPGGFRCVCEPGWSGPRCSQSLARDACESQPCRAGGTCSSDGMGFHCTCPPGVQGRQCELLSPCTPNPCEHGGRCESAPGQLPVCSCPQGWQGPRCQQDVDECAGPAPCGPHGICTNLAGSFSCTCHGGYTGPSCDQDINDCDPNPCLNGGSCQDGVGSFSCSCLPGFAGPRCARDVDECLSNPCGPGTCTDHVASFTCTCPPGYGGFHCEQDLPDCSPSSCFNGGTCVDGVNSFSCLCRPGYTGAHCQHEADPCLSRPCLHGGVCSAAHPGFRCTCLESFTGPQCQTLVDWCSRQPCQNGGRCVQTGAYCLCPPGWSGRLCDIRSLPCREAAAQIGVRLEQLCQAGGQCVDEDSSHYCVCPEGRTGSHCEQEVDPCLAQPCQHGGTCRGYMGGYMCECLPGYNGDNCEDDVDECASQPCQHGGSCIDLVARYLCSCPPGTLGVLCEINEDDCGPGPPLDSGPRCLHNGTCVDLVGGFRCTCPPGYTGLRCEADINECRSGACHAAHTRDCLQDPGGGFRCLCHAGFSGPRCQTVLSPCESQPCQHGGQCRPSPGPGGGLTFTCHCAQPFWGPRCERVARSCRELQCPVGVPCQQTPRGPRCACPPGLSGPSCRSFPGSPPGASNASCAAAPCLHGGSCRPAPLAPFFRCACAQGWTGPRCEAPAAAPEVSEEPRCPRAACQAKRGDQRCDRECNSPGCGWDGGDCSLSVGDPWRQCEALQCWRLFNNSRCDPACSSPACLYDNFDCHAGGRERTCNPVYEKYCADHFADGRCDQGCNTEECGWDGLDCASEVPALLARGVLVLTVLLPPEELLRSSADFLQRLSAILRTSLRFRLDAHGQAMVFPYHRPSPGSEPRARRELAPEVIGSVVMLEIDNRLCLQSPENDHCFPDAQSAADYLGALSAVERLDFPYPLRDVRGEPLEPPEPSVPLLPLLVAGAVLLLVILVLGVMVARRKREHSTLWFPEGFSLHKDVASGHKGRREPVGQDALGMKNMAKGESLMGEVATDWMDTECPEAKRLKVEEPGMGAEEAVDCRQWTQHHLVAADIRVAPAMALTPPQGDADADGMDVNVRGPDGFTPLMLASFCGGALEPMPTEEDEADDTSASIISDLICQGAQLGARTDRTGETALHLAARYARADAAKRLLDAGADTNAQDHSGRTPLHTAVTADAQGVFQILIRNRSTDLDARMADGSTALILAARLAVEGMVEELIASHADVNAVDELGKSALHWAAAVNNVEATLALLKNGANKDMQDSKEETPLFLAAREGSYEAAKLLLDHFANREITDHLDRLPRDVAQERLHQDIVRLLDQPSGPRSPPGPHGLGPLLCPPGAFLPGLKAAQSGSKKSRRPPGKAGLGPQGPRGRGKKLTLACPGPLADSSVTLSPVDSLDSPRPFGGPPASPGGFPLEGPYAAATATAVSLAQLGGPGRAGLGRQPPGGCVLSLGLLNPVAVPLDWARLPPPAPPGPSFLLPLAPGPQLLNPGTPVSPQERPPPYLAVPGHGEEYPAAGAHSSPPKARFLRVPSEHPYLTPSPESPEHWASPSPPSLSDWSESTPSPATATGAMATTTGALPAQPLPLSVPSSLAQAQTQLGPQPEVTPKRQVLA
Torsin-1A-interacting protein 2 (Homo sapiens), sequence (Q8NFQ8 whole entry, looked up): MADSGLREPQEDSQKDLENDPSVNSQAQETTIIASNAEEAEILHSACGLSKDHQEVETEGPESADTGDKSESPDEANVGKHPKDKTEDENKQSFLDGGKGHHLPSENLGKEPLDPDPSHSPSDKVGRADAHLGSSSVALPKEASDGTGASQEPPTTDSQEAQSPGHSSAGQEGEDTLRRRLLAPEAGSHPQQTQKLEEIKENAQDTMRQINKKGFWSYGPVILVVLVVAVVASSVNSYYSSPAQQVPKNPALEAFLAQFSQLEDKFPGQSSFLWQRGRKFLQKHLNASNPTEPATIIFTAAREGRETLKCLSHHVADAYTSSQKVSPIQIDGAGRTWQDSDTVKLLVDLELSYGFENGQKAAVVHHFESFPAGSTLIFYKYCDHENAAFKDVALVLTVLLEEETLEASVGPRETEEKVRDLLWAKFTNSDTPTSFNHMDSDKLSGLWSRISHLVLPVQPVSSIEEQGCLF

Turning to `O=C1C2C=CC(C(O)C3CC=CCC3)N(Nc3ccc([N+](=O)[O-])cc3)C2C(=O)N1c1ccccc1` (stereo not given), the composite z-score in experiment [1] is 1.47; in experiment [2], 1.28; in experiment [3], 0.428; in [4], 1.14; in [5], 1.54; in experiment [6], 1.61. Also, the composite z-score in experiment [7] was found to be 1.26; in [9], 2.28; in experiment [10], 0.0729; in experiment [11], 1.41; in experiment [15], 3.22; in experiment [17], 0.486. Moreover, the composite z-score in experiment [18] was found to be 0.7; in experiment [19], 1.06; in experiment [20] it was 0.298. Besides, the z-score in experiment [8] was -1.06 (inactive); in [12], -1.09 (inactive); in experiment [13] it was 0.531 (inactive); in experiment [14] it was 2.22 (inactive); in experiment [16] it was 0.0043 (inactive).

Consider `C[C@H]1C2[C@H](Cc3ccccc3)NC(=O)[C@]23C(=O)N[C@@H](Cc2ccccc2)C(=O)N2CCC[C@H]2C(=O)NC/C=C/CC/C=C/C3[C@@H]2O[C@]12C` (stereo not given in full), for which the composite z-score was 0.0522 in [1]; 0.483 in [2]; -0.129 in experiment [3]; 0.75 in [4]; 0.237 in experiment [5]; 0.0519 in experiment [6]. Further, the composite z-score is 1.03 in experiment [7]; 0.101 in experiment [9]; -0.0618 in experiment [10]; 1.05 in [11]; 1.7 in experiment [15]; -0.0666 in [17]. For the same molecule, the composite z-score in [18] is 0.79; in experiment [19], 0.977; in experiment [20], -0.135. In addition, the z-score in experiment [8] is 1.28 (inactive); in [12], -0.501 (inactive); in experiment [13] it was -0.36 (inactive); in experiment [14], -0.441 (inactive); in experiment [16], -0.269 (inactive).

Consider `Cc1ccc(S[C@]2(C(=O)NCc3ccccc3)CC(=O)N(Cc3ccccc3C(F)(F)F)[C@@H]2c2ccc(CO)cc2I)cc1`, for which the composite z-score in [1] is 0.412; in experiment [2], -0.135; in experiment [3], -0.106; in experiment [4], -0.655; in experiment [5] it was -0.717; in [6], 1.56. The composite z-score in experiment [7] is 0.472; in experiment [9] it was -0.319; in experiment [10], -0.251; in experiment [11], 1.3; in experiment [15], 1.93; in experiment [17] it was -0.0593. In addition, the composite z-score in experiment [18] was -0.86; in experiment [19], -0.582; in experiment [20], -0.282. Also, the z-score in experiment [8] is -0.701 (inactive); in experiment [12], -1.53 (inactive); in experiment [13], -4.08 (inactive); in [14], 0.899 (inactive); in [16], 0.322 (inactive).

Turning to `O=C1O[C@H](c2ccccc2)[C@H](c2ccccc2)N2[C@H]1[C@@H](C(=O)N1CCCCCCC1)[C@]1(C(=O)Nc3ccc(C#CCCO)cc31)[C@H]2c1ccc(O)cc1`, the composite z-score in experiment [1] came out at 3.79; in experiment [2], 2.62; in [3], 0.978; in experiment [4], 1.4; in experiment [5], 1.79; in experiment [6] it was 2.79. Also, the composite z-score in [7] was found to be 1.42; in [9], 3.34; in experiment [10], 1.7; in experiment [11], 1.54; in experiment [15], 5.04; in [17], 1.78. In addition, the composite z-score in [18] amounted to 0.731; in [19], 1.02; in experiment [20], 1.38. Besides, the z-score is -1.1 (inactive) in experiment [8]; 0.6 (inactive) in [12]; -0.36 (inactive) in [13]; 1.45 (inactive) in experiment [14]; 2.08 (inactive) in experiment [16].

Take `COCCOC(=O)N1C(=O)[C@@]2(c3cc(C#CC4=CCCCC4)ccc31)[C@H](C(=O)N1CCCCCCC1)[C@H]1C(=O)O[C@H](c3ccccc3)[C@H](c3ccccc3)N1[C@@H]2c1ccccc1OCCO`: the composite z-score turned out to be 2.57 in experiment [1]; 0.571 in experiment [2]; 0.0328 in [3]; 0.271 in experiment [4]; 1.08 in experiment [5]; 1.11 in [6]. For the same molecule, the composite z-score in experiment [7] worked out at 1.18; in experiment [9], 2.04; in [10], 0.33; in experiment [11], 1.55; in [15], 3.02; in experiment [17], 1.15. For the same molecule, the composite z-score in experiment [18] came to 1.5; in [19], 1.06; in experiment [20], 0.417. Also, the z-score in experiment [8] is 0.927 (inactive); in [12], 1.01 (inactive); in experiment [13], -1.22 (inactive); in experiment [14], 1.98 (inactive); in experiment [16], 0.87 (inactive).
